Laboratory results: PubChem BioAssay (NCI)
This is part of a sample that, as a whole, favours compounds with a hit. Of some 79,000 tested, about 15% had one in any assay. Unmarked numbers belong to inactive results. Active and inactive are the calls of the source. Cut-off read from the data, not from the text of the source: active = growth inhibition above about 70%; inactive = the rest.

Experiments:
[1] = NCI Yeast Anticancer Drug Screen. Data for the rad50 strain (AID 155);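 note: 0% = growth of vehicle-only cultures of the same strain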; details: S. cerevisiae rad50 strain growth inhibition; at 50.0 µM; stronger effect = higher value
Method in brief: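 Growth of the mutant yeast was measured after compound exposure and referenced to vehicle-treated cultures.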

[2] = NCI Yeast Anticancer Drug Screen. Data for the mec2-1 strain (AID 157); details: S. cerevisiae mec2-1 strain, at 50.0 µM, stronger effect = higher value
Method in brief: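 Test agents were screened against the mec2-1 yeast strain, with defined DNA repair or cell cycle alteration. Growth was scored as inhibition against vehicle-only controls.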

[3] = NCI Yeast Anticancer Drug Screen. Data for the sgs1 mgt1 strain (AID 161);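 note: 0% = growth of cultures given vehicle only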; details: S. cerevisiae sgs1 mgt1 strain, at 50.0 µM, stronger effect = higher value
Method in brief: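 Read-out: growth inhibition vs vehicle controls. Cells: mutant yeast strain deficient in DNA damage repair.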

[4] = NCI Yeast Anticancer Drug Screen. Data for the cln2 rad14 strain (AID 165);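 note: 0% = growth equal to vehicle treated cultures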; details: S. cerevisiae cln2 rad14 strain, at 50.0 µM, stronger effect = higher value
Method in brief: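 Growth of compound-exposed yeast (cln2 rad14 genotype) measured and expressed as inhibition relative to vehicle.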

[5] = NCI Yeast Anticancer Drug Screen. Data for the bub3 strain (AID 167); details: S. cerevisiae bub3 mutant strain, at 50.0 µM, stronger effect = higher value
Method in brief: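 Whole-cell yeast assay. The mutant strain was incubated with compounds, and growth inhibition was determined by comparison with vehicle-treated cells.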

[6] = NCI Yeast Anticancer Drug Screen. Data for the mlh1 rad18 strain (AID 175); details: S. cerevisiae mlh1 rad18 strain growth inhibition; at 50.0 µM; stronger effect = higher value
Method in brief: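 In this whole-cell yeast screen, a strain with altered DNA damage repair is challenged with compound, and its growth is measured against matched vehicle-treated controls.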

CC(CCOc1ccc2ccc(=O)oc2c1)C1=CC(=O)C(C)(C)O1 (centres undefined)
growth inhibition [1]: -6.1% | growth inhibition [2]: -8.3% | growth inhibition [3]: 21.1% | growth inhibition [4]: 0.05% | growth inhibition [5]: -7.25% | growth inhibition [6]: -44.1%

CO[C@@]12[C@@H]3N[C@@H]3CN1C1=C(C(=O)C(Nc3ccc(O)cc3C)=C(C)C1=O)[C@@H]2COC(N)=O
growth inhibition [1]: 61% | growth inhibition [2]: 29.1% | growth inhibition [3]: 20% | growth inhibition [4]: 44.4% | growth inhibition [5]: -14.6% | growth inhibition [6]: 71% (active)

C=C1CCN2CC[C@@H](OC(=O)/C(C)=C\C)[C@@H]12
growth inhibition [1]: 1.65% | growth inhibition [2]: 1.3% | growth inhibition [3]: 7.1% | growth inhibition [4]: -1.9% | growth inhibition [5]: 12.9% | growth inhibition [6]: -22.1%

CC12CCC3C(CCC4=CC(O)CCC43C=O)C1(O)CCC2c1ccc(=O)oc1 (centres undefined)
growth inhibition [1]: 7.15% | growth inhibition [2]: -35% | growth inhibition [3]: 18.1% | growth inhibition [4]: 15.2% | growth inhibition [5]: -11.2% | growth inhibition [6]: 5.05%

c1cc[c]([Hg][S]c2nc3ccccc3s2)cc1
growth inhibition [1]: -22.4% | growth inhibition [2]: -7.1% | growth inhibition [3]: -6.05% | growth inhibition [4]: -37.3% | growth inhibition [5]: -5.15% | growth inhibition [6]: -5.1%

CC1(C)N=C(N)N=C(N)N1c1ccc(CCCCc2cc(Cl)ccc2S(=O)(=O)F)c(Cl)c1
growth inhibition [1]: 99.3% (active) | growth inhibition [2]: 99.7% (active) | growth inhibition [3]: 99.5% (active) | growth inhibition [4]: 98.4% (active) | growth inhibition [5]: 98.5% (active) | growth inhibition [6]: 99.6% (active)

Cc1ccnc(NN=O)c1
growth inhibition [1]: -2.35% | growth inhibition [2]: -18.8% | growth inhibition [3]: -6.75% | growth inhibition [4]: -1.05% | growth inhibition [5]: -17.1% | growth inhibition [6]: 2.25%

[CH3][Sn]1([CH3])[O]C(=O)C(=O)[O]1
growth inhibition [1]: 12.2% | growth inhibition [2]: 19.4% | growth inhibition [3]: 2.4% | growth inhibition [4]: -26.8% | growth inhibition [5]: -9.6% | growth inhibition [6]: 7.8%

CCCCOC(N)=O
growth inhibition [1]: -34.6% | growth inhibition [2]: -11.6% | growth inhibition [3]: 29.4% | growth inhibition [4]: -19.9% | growth inhibition [5]: 0.1% | growth inhibition [6]: 0.3%

COc1ccc(CCN)cc1OC
growth inhibition [1]: 37.5% | growth inhibition [2]: 9.9% | growth inhibition [3]: 23% | growth inhibition [4]: -82% | growth inhibition [5]: -5.05% | growth inhibition [6]: -24.2%

N#CCc1ccc(O)cc1
growth inhibition [1]: 1.25% | growth inhibition [2]: 6.75% | growth inhibition [3]: -20.8% | growth inhibition [4]: -5.1% | growth inhibition [5]: -4.7% | growth inhibition [6]: 14%

COc1ccc(C2C=C(c3ccc4c(c3)OCO4)Oc3c2c(=O)oc2ccccc32)cc1OC (centres undefined)
growth inhibition [1]: 11.5% | growth inhibition [2]: 4.1% | growth inhibition [3]: 10.1% | growth inhibition [4]: 16.4% | growth inhibition [5]: 22.7% | growth inhibition [6]: 37%

Cc1nnc(NC2=NCCO2)s1
growth inhibition [1]: -4.2% | growth inhibition [2]: -5.5% | growth inhibition [3]: -1.6% | growth inhibition [4]: -28.1% | growth inhibition [5]: -14.2% | growth inhibition [6]: -4%

COc1ccc2c(c1)CC(CN1CCC3(CC1)C(=O)N(C)CN3c1ccccc1)O2 (centres undefined)
growth inhibition [1]: -24.6% | growth inhibition [2]: 0.95% | growth inhibition [3]: -19.7% | growth inhibition [4]: -27.4% | growth inhibition [5]: 0.45% | growth inhibition [6]: -9.8%

NC1CC(O)C(O)CC1c1ccc2c(c1)OCO2 (centres undefined)
growth inhibition [1]: -26.5% | growth inhibition [2]: -4.45% | growth inhibition [3]: -15.9% | growth inhibition [4]: -13.9% | growth inhibition [5]: 6.9% | growth inhibition [6]: -17.2%

CCOC(=O)C(Cc1ccc(N(CCCl)CCCl)cc1)NC(=O)C(C)NC(C)=O (centres undefined)
growth inhibition [1]: 0.45% | growth inhibition [2]: -7.3% | growth inhibition [3]: -15.5% | growth inhibition [4]: 15.7% | growth inhibition [5]: -0.6% | growth inhibition [6]: 7%

CCCCCCCCCCCCCCCCP(=O)(O)OP(=O)(O)OCC1OC(n2cnc3c(N)ncnc32)C(O)C1O (centres undefined)
growth inhibition [1]: 58.3% | growth inhibition [2]: 53.2% | growth inhibition [3]: 88.2% (active) | growth inhibition [4]: 58.6% | growth inhibition [5]: 44.6% | growth inhibition [6]: 80.3% (active)

CCCCC(=O)c1cc(OC)cc(OC)c1
growth inhibition [1]: 8.35% | growth inhibition [2]: -12.3% | growth inhibition [3]: -34.1% | growth inhibition [4]: -54% | growth inhibition [5]: 22.4% | growth inhibition [6]: -10.7%

CCCCCCN(CCCCCC)C1C=CCCC1 (centres undefined)
growth inhibition [1]: -5.4% | growth inhibition [2]: -11.2% | growth inhibition [3]: 0.25% | growth inhibition [4]: -32.6% | growth inhibition [5]: -2.2% | growth inhibition [6]: -4.15%

CCOP(=O)(OCC)Oc1ccc(S(C)=O)cc1 (centres undefined)
growth inhibition [1]: -1.95% | growth inhibition [2]: -14.8% | growth inhibition [3]: -1% | growth inhibition [4]: -10.2% | growth inhibition [5]: 8.75% | growth inhibition [6]: -0.25%

CC(C)(C)c1cc(C=C(C#N)C#N)cc(C(C)(C)C)c1O
growth inhibition [1]: 4.3% | growth inhibition [2]: 10.6% | growth inhibition [3]: 7.55% | growth inhibition [4]: -32.8% | growth inhibition [5]: 48.6% | growth inhibition [6]: 6.45%

Cc1cc(Cl)ccc1O
growth inhibition [1]: -1.2% | growth inhibition [2]: -14.8% | growth inhibition [3]: -0.3% | growth inhibition [4]: 0.5% | growth inhibition [5]: -3.1% | growth inhibition [6]: -1.7%

O=S(=O)(O)C1CCC(O)C2[N-]CCCC21.O=S(=O)(O)C1CCC(O)C2[N-]CCCC21.[Ni+2] (centres undefined)
growth inhibition [1]: 50.8% | growth inhibition [2]: -4.3% | growth inhibition [3]: 27.9% | growth inhibition [4]: -13.4% | growth inhibition [5]: 8.4% | growth inhibition [6]: 23.9%

CN1C2CCC1CC1(C2)SCCS1
growth inhibition [1]: 2.5% | growth inhibition [2]: 3.85% | growth inhibition [3]: 3.1% | growth inhibition [4]: 6.2% | growth inhibition [5]: 6.85% | growth inhibition [6]: 4.45%

O=C(COc1ccc(Cl)c(Cl)c1)Nc1ccc[n+](Cc2ccc(S(=O)(=O)F)c(Cl)c2)c1
growth inhibition [1]: 62% | growth inhibition [2]: 94.3% (active) | growth inhibition [3]: 98.3% (active) | growth inhibition [4]: 95.8% (active) | growth inhibition [5]: 94.8% (active) | growth inhibition [6]: 99.5% (active)

CCCCCCCNC(c1ccccc1)C(O)c1ccccc1 (centres undefined)
growth inhibition [1]: 8.4% | growth inhibition [2]: 10.4% | growth inhibition [3]: 12.1% | growth inhibition [4]: -40.2% | growth inhibition [5]: 1.55% | growth inhibition [6]: -3.05%

[Cu+2].[NH-]c1ccccc1C(=O)O.[NH-]c1ccccc1C(=O)O
growth inhibition [1]: -34.8% | growth inhibition [2]: -21.8% | growth inhibition [3]: -13.9% | growth inhibition [4]: -87.7% | growth inhibition [5]: -27.1% | growth inhibition [6]: -52.4%

C1=CC2C=CC(C=C1)[PH+]2c1ccccc1.C1=CC2C=CC(C=C1)[PH+]2c1ccccc1.[C-]#[O+].[C-]#[O+].[C-]#[O+].[Fe] (centres undefined)
growth inhibition [1]: -20.1% | growth inhibition [2]: 4.4% | growth inhibition [3]: -6.6% | growth inhibition [4]: 26.1% | growth inhibition [5]: 10.6% | growth inhibition [6]: -4.85%

CCCCN1CCC2(C)c3cc(O)ccc3CC1C2CC (centres undefined)
growth inhibition [1]: 6.8% | growth inhibition [2]: 9.5% | growth inhibition [3]: 4.4% | growth inhibition [4]: -46.6% | growth inhibition [5]: 11.3% | growth inhibition [6]: 12.7%

CC(CCC#N)([N+](=O)[O-])[N+](=O)[O-]
growth inhibition [1]: 17.1% | growth inhibition [2]: 12.8% | growth inhibition [3]: 4.35% | growth inhibition [4]: 0.5% | growth inhibition [5]: 10.3% | growth inhibition [6]: 12.9%

CC1(C)CN=C(Nc2ccc(Cl)cc2)S1
growth inhibition [1]: 13.9% | growth inhibition [2]: 1.45% | growth inhibition [3]: -12.1% | growth inhibition [4]: 13.5% | growth inhibition [5]: -10.7% | growth inhibition [6]: -31.2%

NCCCC(N)P(=O)(O)O (centres undefined)
growth inhibition [1]: 12.3% | growth inhibition [2]: -1.6% | growth inhibition [3]: 2.6% | growth inhibition [4]: -106% | growth inhibition [5]: 1% | growth inhibition [6]: 5.55%

Cc1ccc(Cl)c2c1CC(=[N+]=[N-])C2=O
growth inhibition [1]: 10.2% | growth inhibition [2]: 5.2% | growth inhibition [3]: 8.7% | growth inhibition [4]: -0.45% | growth inhibition [5]: 10.5% | growth inhibition [6]: 7.15%

CC(Cc1cccc2c1Nc1ccccc1S2)N(C)CCO (centres undefined)
growth inhibition [1]: -60.2% | growth inhibition [2]: -40.5% | growth inhibition [3]: -28.6% | growth inhibition [4]: -5.25% | growth inhibition [5]: -25.4% | growth inhibition [6]: -30.1%

CC(=N\[O-])/C(C)=N/[O-].CC(=N\[O-])/C(C)=N/[O-].[Cu+2]
growth inhibition [1]: 42.8% | growth inhibition [2]: 22.9% | growth inhibition [3]: 15% | growth inhibition [4]: -18.9% | growth inhibition [5]: 33.5% | growth inhibition [6]: 29.2%

CC(CO)([N+](=O)[O-])[N+](=O)[O-]
growth inhibition [1]: 7.45% | growth inhibition [2]: 4.75% | growth inhibition [3]: -0.05% | growth inhibition [4]: -0.1% | growth inhibition [5]: 4.8% | growth inhibition [6]: 7.35%

Cc1ccc(C)c(OP(=O)(Oc2cc(C)ccc2C)Oc2cc(C)ccc2C)c1
growth inhibition [1]: -29.8% | growth inhibition [2]: -42.5% | growth inhibition [3]: -15.6% | growth inhibition [4]: 8.85% | growth inhibition [5]: -18% | growth inhibition [6]: -36.9%

O=C(O)C(F)(F)C(F)(Cl)C(F)(F)C(F)(Cl)C(F)(F)Cl (centres undefined) (tested in a mixture with another compound)
growth inhibition [1]: -7.65% | growth inhibition [2]: -12.8% | growth inhibition [3]: -12.7% | growth inhibition [4]: -28.2% | growth inhibition [5]: 1.1% | growth inhibition [6]: -6.2%

O=P1(Oc2ccccc2)N(CCCl)CCN1c1ccccc1 (centres undefined)
growth inhibition [1]: -12.2% | growth inhibition [2]: -44.8% | growth inhibition [3]: 7.15% | growth inhibition [4]: 13.2% | growth inhibition [5]: 32.1% | growth inhibition [6]: -4.65%
